Experimental data taken from PubChem BioAssay (NCATS).
Records with an inconclusive call do not appear. A number with no mark means an inactive call. Calls of active or inactive are those of the source. Unless noted, calls come from the whole dose curve; as a rule, active = well fitted curve in the direction sought with a large enough effect; inconclusive = small, poorly fitted or top-dose-only effect, or another doubt; inactive = no such curve, though single readings can be large; an effect the other way counts as inactive or inconclusive. Starred links: 1 amine or outer side, 2 acyl side, 3 side chain; linkers in the order of their positions; H or OH if unused. Positions of bridges follow the written chain, without caps; N, C: chain ends. Non-standard residues stand in square brackets, D forms with d. Residues, ends and D or L forms follow the SMILES beside them. ξ: configuration not given here. *: point of attachment. X3 = C[C@@H](Oc1ccc([C@H](N[*:1])C(=O)[*:2])cc1)[C@]1(/C=C\C(=O)[*:3])CO1; d(aIle) = CC[C@H](C)[C@@H](N)C(=O)O; X2 = CC(C)[C@@H](O)C(C)C(=O)*; ξNMeF = CNC(Cc1ccccc1)C(=O)O; ξT = CC(O)C(N)C(=O)O; ξS = NC(CO)C(=O)O

Experiments:
[1] = HEK-293 Cancer Cell Toxicity qHTS against the NCATS CANVASS Library (AID 1347355)
In short: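 Luminescent ATP read-out (CellTiter-Glo, 15min at room temperature) measures survival after cells face an 11-point compound series for 72 hours at 37 degrees C/5% CO2.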

[2] = tested on: NAD(P)H diaphorase (Clostridium kluyveri); assay: Diaphorse counterscreen qHTS: Assay Interference Panel against the NCATS CANVASS Library (AID 1347362)
In short: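 Clostridium kluyveri diaphorase in PBS + 0.01% Tween-20 preincubated 15 min with compounds. Resazurin and NADH then added for 5 min at room temperature in the dark; resorufin fluorescence read (ex 525, em 598).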

[3] = KB-8-5-11 Cancer Cell Toxicity qHTS against the NCATS CANVASS Library (AID 1347364)
In short: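 Plate 500 KB-8-5-11 cells per well in DMEM + 10% FBS, add compounds by pin transfer, incubate 72 hr at 37C. Add CellTiter-Glo, wait 10 minutes at room temperature, read luminescence.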

[4] = KB-3-1 Cancer Cell Toxicity qHTS against the NCATS CANVASS Library (AID 1347366)
In short: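 CellTiter-Glo luminescence measured viability after 72 h at 37C. KB-3-1 cells were seeded at 500 per well in DMEM/10% FBS.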

[5] = target: Nuclear receptor subfamily 1 group I member 3 (Homo sapiens) (UniProt Q14994); assay: qHTS for Constitutive Androstane Receptor (CAR) Antagonist screened against the NCATS CANVASS Library (AID 1347372)
In short: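 HepG2 cells stably carrying hCAR and CYP2B6-2.2kb luciferase reporter, 2500 cells/well, compound with 50 nM CITCO agonist for 24hr at 37C. ONE-Glo luminescence measured CAR activity; CellTiter-Fluor read viability.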

[6] = qHTS for Hypoxia signaling pathway (HIF-1) antagonists against the NCATS CANVASS Library (AID 1347374)
In short: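 HRE-bla ME-180 cells in medium with 0.5% dialyzed FBS received compounds (11-point series) plus CoCl2 (60 uM addition stock) for 17 hrs at 37C. Beta-lactamase activity read with CCF4 (405 nm ex, 460/530 nm em); CellTiter-Glo viability measured in same wells.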

[7] = qHTS for Hypoxia signaling pathway (HIF-1) agonists against the NCATS CANVASS Library (AID 1347375)
In short: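 ME-180 HRE-bla reporter cells; 2,000/well, 0.5% dialyzed FBS; cpd added after 5 h, 17 h 37C/5% CO2; CCF4-AM 2 h RT; FRET 460/530 nm; CellTiter-Glo viability same wells, 30 min.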

[8] = qHTS for Inflammasome Signaling Inhibitors: IL-1-beta AlphaLISA screen against the NCATS CANVASS Library (AID 1347379)
In short: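 THP-1 cells pretreated 1 hr with compound (up to 57.5 uM final), then stimulated with LPS (250 ng/mL final) and ATP (1.25 mM final). Secreted IL-1B measured by AlphaLISA after 16 hr; glyburide as positive control.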

[9] = qHTS assay for small molecule disruptors of mitochondrial membrane potential screened against the NCATS CANVASS Library (AID 1347389)
In short: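 HepG2, 2,000 cells/well, attached overnight; compound 1 hr, 37C, 5% CO2; Mito-MPS dye 30 min, 37C; fluorescence 535 nm (monomer) and 590 nm (aggregate); decreased 590/535 ratio = depolarization.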

[10] = qHTS for inhibitors of Wild type Zika virus screened against the NCATS CANVASS Library (AID 1347396)
In short: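 Vero 766 (African green monkey) cells, 1000 per well, attached overnight, then compounds were added in an 11-point series before wild-type Zika virus infection. After 72 h at 37C, cell viability was read as CellTiter Glo luminescence.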

[11] = Viability qHTS for inhibitors of the SERCaMP assay screened against the NCATS CANVASS Library (AID 1347400)
In short: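 SH-SY5Y SERCaMP MJH297 cells, 1000/well; 4 h settle, 37C/5% CO2; pin-transferred cpds; 48 h; CellTiter-Glo lum. Pos ctrl bortezomib 0.0001 - 4.6 uM.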

[12] = qHTS for inhibitors of Rabies Virus screened against the NCATS CANVASS Library (AID 1347402; calls by dose curve)

Nuclear receptor subfamily 1 group I member 3 (Homo sapiens), sequence (Q14994 whole entry, looked up): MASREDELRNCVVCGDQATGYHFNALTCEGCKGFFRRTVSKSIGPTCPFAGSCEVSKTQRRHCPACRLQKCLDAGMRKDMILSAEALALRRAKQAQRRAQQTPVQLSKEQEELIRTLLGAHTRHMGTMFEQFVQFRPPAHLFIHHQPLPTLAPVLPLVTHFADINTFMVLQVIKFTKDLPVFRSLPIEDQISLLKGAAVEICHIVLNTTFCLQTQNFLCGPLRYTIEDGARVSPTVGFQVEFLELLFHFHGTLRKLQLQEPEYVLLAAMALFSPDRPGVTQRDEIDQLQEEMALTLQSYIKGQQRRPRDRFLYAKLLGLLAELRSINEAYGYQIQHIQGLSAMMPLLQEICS

SMILES | Potency [1] | Potency [2] | Potency [3] | Potency [4] | Potency [5] | Potency [6] | outcome [7] | Potency [8] | Potency [9] | Potency [10] | Potency [11] | outcome [12]
CO[C@H]1[C@H](O[C@H]2CC[C@]3(C=O)[C@H]4CC[C@]5(C)[C@@H](C6=CC(=O)OC6)CC[C@]5(O)[C@@H]4CC[C@]3(O)C2)O[C@H](C)[C@H](O)[C@@H]1OC | 0.105 µM (active) | inactive | 0.132 µM (active) | 0.235 µM (active) | 0.295 µM (active) | 0.0838 µM (active) | inactive | 0.685 µM (active) | inactive | inactive | 0.303 µM (active) | –
c1ccc2nc3c(cc2c1)[nH]c1ccccc13 | inactive | inactive | inactive | inactive | inactive | inactive | inactive | inactive | 16.6 µM (active) | inactive | inactive | inactive
CC[C@H](C)[C@H]1NC(=O)[C@@H](NC(=O)C(C)[C@H](O)C(C)C)[C@@H](C)OC(=O)C2COC(=O)CNC(=O)/C=C\[C@]3(CO3)[C@@H](C)Oc3ccc(cc3)[C@H](NC1=O)C(=O)N(C)C(Cc1ccccc1)C(=O)NC(C(C)O)C(=O)N2 (stereo not given in full) (X2-T[d(aIle)][X3][ξNMeF][ξT][ξS]; ester 1-C; linker 3-6 via G) | inactive | inactive | inactive | inactive | inactive | inactive | inactive | inactive | inactive | inactive | inactive | inactive
C=C[C@]12C=CCN3CC[C@@]4(c5ccccc5NC(=O)[C@@H]4C1)[C@@H]32 | inactive | inactive | inactive | inactive | – | inactive | inactive | inactive | inactive | inactive | inactive | inactive
C[C@]12CC(O)C3[C@@H](CCC4C[C@@H](O)CC[C@@]43CO)[C@@]1(O)CC[C@@H]2C1=CC(=O)OC1 (stereo not given in full) | 13.2 µM (active) | inactive | 18.7 µM (active) | 26.4 µM (active) | 10.5 µM (active) | 9.41 µM (active) | inactive | – | inactive | inactive | 13.5 µM (active) | –
CCCCC1CC[C@H]2CCCC(CCC)N12 (stereo not given in full) | inactive | inactive | inactive | inactive | inactive | inactive | inactive | inactive | inactive | inactive | inactive | inactive
C[C@]12CC(O)C3[C@@H](CC[C@@H]4C[C@@H](O)CC[C@]34CO)[C@@]1(O)CC[C@@H]2C1=CC(=O)OC1 (stereo not given in full) | 3.72 µM (active) | inactive | 5.9 µM (active) | 9.35 µM (active) | 4.17 µM (active) | 2.98 µM (active) | inactive | 12.2 µM (active) | inactive | inactive | 7.6 µM (active) | inactive
C=C[C@H]1CN2CCc3c([nH]c4cccc(OC)c34)[C@@H]2C[C@@H]1/C(=C\OC)C(=O)OC | 18.7 µM (active) | inactive | inactive | – | inactive | inactive | inactive | inactive | – | inactive | inactive | –
O[C@H]1C=C[C@@]23CCN(Cc4cc5c(cc42)OCO5)[C@@H]3C1 | inactive | inactive | inactive | inactive | inactive | inactive | inactive | inactive | inactive | inactive | inactive | inactive
CC[C@]12C=CCN3CC[C@]4(C(=C(C(=O)OC)C1)Nc1ccccc14)[C@@H]32 | – | inactive | inactive | inactive | inactive | inactive | inactive | – | inactive | inactive | – | inactive
